ChEMBL document CHEMBL1961873, “Compounds: GSK PKIS; Assays: Nanosyn kinase panel” (2012)

How the values were obtained:
[1] = target: Sphingosine kinase 1 (Homo sapiens) (UniProt Q9NYA1); details: at 1 µM;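 note: mean SPHK1 inhibition value reported from the GSK PKIS kinase panel screen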
[2] = target: T1, Sphingosine kinase 2 (Homo sapiens) (UniProt Q9NRA0); details: at 0.1 µM
T1 sequence (whole entry): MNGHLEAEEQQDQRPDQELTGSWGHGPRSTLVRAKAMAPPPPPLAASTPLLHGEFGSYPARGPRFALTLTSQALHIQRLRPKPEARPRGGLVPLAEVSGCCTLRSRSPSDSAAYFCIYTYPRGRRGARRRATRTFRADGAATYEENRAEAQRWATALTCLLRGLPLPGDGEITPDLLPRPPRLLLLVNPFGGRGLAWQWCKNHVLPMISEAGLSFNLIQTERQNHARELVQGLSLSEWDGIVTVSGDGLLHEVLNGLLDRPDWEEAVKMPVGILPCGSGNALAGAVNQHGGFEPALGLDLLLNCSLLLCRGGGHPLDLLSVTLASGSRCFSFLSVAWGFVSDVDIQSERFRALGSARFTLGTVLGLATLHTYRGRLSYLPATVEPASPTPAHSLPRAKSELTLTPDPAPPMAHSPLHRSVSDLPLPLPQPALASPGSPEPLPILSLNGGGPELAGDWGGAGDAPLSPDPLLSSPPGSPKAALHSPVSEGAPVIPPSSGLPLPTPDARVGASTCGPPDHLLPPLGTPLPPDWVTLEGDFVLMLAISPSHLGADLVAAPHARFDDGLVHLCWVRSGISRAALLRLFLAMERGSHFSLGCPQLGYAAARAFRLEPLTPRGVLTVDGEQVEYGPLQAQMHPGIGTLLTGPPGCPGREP

[3] = target: T1, Sphingosine kinase 2 (Homo sapiens); details: at 1 µM
[4] = target: Casein kinase II subunit alpha (Homo sapiens) (UniProt P68400); details: at 0.1 µM
[5] = target: Casein kinase II subunit alpha (Homo sapiens) (UniProt P68400); details: at 1 µM
[6] = target: T2, Inhibitor of nuclear factor kappa-B kinase subunit alpha (Homo sapiens) (UniProt O15111); details: at 0.1 µM
T2 sequence (whole entry): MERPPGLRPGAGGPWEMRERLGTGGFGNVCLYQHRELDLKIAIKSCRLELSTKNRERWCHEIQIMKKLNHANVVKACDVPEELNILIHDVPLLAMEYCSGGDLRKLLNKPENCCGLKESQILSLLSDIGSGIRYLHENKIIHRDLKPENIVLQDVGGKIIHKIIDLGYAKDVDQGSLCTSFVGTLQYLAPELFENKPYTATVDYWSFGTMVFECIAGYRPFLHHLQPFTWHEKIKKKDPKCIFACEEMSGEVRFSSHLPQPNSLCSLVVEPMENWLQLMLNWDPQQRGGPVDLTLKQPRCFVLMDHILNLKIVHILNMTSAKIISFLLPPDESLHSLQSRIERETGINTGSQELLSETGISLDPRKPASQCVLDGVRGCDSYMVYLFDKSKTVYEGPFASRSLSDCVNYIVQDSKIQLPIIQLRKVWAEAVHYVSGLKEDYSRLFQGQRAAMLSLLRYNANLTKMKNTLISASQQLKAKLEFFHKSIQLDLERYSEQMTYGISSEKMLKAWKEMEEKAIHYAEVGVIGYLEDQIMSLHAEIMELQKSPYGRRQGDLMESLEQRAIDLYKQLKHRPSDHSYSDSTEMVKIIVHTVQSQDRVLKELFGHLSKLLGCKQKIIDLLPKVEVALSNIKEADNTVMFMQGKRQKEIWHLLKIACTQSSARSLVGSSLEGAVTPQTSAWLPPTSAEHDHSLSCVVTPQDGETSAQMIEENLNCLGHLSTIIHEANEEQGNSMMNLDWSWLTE

[7] = target: T2, Inhibitor of nuclear factor kappa-B kinase subunit alpha (Homo sapiens); details: at 1 µM
[8] = target: T3, Inhibitor of nuclear factor kappa-B kinase subunit beta (Homo sapiens) (UniProt O14920); details: at 0.1 µM
T3 sequence (whole entry): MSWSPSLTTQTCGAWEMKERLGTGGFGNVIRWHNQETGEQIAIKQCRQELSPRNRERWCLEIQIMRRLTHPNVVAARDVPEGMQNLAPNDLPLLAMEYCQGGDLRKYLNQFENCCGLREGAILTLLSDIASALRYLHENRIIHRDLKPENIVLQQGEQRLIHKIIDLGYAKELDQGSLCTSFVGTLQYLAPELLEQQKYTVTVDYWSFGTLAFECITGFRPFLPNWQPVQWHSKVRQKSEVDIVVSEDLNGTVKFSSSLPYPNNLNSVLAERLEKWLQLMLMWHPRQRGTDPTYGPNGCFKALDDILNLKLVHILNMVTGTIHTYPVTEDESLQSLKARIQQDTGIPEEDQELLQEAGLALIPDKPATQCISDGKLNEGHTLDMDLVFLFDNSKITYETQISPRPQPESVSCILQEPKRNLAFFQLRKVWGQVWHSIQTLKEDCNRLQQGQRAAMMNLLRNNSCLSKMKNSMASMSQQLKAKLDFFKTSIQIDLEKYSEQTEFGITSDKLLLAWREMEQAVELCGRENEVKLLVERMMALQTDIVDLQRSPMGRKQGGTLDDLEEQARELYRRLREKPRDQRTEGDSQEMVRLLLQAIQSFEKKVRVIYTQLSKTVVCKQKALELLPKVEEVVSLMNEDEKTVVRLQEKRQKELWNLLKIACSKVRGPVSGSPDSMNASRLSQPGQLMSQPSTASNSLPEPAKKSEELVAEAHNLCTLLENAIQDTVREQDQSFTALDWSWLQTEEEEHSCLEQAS

[9] = target: T3, Inhibitor of nuclear factor kappa-B kinase subunit beta (Homo sapiens); details: at 1 µM
[10] = target: T4, Inhibitor of nuclear factor kappa-B kinase subunit epsilon (Homo sapiens) (UniProt Q14164); details: at 0.1 µM
T4 sequence (whole entry): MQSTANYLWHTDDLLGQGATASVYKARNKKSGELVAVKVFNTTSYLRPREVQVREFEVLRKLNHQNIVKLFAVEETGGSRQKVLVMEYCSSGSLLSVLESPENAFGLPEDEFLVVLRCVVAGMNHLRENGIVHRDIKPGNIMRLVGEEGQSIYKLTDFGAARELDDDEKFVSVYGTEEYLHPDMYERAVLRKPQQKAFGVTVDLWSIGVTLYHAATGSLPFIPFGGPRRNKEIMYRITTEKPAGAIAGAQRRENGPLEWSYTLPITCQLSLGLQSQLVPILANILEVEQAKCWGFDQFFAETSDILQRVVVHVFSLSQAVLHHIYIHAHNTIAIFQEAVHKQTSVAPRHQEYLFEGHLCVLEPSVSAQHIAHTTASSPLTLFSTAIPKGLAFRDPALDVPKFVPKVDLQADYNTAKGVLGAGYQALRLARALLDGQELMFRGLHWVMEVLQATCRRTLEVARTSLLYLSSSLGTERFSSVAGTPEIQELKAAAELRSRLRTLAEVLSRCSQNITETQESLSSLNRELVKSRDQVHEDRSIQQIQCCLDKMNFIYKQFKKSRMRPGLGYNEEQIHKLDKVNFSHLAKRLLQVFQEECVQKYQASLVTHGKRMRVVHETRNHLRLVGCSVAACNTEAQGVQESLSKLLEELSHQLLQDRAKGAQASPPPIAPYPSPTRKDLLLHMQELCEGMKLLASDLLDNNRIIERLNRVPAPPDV

[11] = target: T4, Inhibitor of nuclear factor kappa-B kinase subunit epsilon (Homo sapiens); details: at 1 µM
[12] = target: T5, Serine/threonine-protein kinase Nek1 (Homo sapiens) (UniProt Q96PY6); details: at 0.1 µM
T5 sequence (whole entry): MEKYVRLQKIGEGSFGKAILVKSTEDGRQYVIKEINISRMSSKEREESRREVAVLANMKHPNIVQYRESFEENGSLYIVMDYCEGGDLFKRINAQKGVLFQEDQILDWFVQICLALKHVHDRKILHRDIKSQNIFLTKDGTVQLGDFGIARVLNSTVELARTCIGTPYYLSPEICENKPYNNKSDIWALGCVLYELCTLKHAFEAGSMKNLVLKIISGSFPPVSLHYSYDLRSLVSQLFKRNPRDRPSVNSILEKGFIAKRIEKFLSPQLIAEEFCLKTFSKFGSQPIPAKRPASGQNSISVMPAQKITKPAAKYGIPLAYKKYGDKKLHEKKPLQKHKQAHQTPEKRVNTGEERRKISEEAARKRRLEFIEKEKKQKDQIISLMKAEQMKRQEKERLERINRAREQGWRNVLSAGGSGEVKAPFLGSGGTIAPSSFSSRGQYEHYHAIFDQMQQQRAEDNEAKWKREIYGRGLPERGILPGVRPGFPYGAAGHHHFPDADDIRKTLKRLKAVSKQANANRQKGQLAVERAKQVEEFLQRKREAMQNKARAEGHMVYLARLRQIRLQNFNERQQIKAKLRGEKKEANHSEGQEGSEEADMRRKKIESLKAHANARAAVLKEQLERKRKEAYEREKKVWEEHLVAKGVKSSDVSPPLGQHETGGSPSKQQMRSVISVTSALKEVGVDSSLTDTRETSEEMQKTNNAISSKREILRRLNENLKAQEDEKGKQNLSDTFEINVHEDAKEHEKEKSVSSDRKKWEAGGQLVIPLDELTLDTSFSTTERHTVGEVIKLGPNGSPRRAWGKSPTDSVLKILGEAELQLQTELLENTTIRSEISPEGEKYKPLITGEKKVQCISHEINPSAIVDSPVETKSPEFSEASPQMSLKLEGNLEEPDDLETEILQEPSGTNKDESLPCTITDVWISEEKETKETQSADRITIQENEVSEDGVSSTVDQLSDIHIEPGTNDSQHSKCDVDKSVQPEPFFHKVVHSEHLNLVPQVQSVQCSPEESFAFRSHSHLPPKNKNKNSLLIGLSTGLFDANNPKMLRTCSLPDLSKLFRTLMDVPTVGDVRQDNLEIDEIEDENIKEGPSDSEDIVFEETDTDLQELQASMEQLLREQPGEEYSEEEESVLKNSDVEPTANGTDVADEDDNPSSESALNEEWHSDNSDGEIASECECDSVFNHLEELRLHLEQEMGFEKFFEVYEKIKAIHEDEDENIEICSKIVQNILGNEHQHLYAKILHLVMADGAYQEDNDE

[13] = target: T5, Serine/threonine-protein kinase Nek1 (Homo sapiens); details: at 1 µM
[14] = target: T6, Serine/threonine-protein kinase Nek2 (Homo sapiens) (UniProt P51955); details: at 0.1 µM
T6 sequence (whole entry): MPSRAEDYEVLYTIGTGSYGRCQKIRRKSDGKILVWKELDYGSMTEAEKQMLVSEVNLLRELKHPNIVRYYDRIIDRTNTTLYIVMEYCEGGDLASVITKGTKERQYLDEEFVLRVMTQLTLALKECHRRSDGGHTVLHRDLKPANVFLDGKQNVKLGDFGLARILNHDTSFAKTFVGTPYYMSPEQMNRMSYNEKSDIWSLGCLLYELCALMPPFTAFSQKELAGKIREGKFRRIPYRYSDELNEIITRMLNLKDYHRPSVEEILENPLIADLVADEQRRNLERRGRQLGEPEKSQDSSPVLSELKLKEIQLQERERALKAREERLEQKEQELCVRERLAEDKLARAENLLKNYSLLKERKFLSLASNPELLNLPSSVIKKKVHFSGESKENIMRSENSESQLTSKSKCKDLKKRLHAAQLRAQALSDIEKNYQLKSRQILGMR

[15] = target: T6, Serine/threonine-protein kinase Nek2 (Homo sapiens); details: at 1 µM
[16] = target: Serine/threonine-protein kinase Nek6 (Homo sapiens) (UniProt Q9HC98); details: at 0.1 µM
[17] = target: Serine/threonine-protein kinase Nek6 (Homo sapiens) (UniProt Q9HC98); details: at 1 µM
[18] = target: Serine/threonine-protein kinase Nek7 (Homo sapiens) (UniProt Q8TDX7); details: at 0.1 µM
[19] = target: Serine/threonine-protein kinase Nek7 (Homo sapiens) (UniProt Q8TDX7); details: at 1 µM
[20] = target: T7, Serine/threonine-protein kinase Nek9 (Homo sapiens) (UniProt Q8TD19); details: at 0.1 µM;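 note: reported value is the mean percent inhibition of NEK9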
T7 sequence (whole entry): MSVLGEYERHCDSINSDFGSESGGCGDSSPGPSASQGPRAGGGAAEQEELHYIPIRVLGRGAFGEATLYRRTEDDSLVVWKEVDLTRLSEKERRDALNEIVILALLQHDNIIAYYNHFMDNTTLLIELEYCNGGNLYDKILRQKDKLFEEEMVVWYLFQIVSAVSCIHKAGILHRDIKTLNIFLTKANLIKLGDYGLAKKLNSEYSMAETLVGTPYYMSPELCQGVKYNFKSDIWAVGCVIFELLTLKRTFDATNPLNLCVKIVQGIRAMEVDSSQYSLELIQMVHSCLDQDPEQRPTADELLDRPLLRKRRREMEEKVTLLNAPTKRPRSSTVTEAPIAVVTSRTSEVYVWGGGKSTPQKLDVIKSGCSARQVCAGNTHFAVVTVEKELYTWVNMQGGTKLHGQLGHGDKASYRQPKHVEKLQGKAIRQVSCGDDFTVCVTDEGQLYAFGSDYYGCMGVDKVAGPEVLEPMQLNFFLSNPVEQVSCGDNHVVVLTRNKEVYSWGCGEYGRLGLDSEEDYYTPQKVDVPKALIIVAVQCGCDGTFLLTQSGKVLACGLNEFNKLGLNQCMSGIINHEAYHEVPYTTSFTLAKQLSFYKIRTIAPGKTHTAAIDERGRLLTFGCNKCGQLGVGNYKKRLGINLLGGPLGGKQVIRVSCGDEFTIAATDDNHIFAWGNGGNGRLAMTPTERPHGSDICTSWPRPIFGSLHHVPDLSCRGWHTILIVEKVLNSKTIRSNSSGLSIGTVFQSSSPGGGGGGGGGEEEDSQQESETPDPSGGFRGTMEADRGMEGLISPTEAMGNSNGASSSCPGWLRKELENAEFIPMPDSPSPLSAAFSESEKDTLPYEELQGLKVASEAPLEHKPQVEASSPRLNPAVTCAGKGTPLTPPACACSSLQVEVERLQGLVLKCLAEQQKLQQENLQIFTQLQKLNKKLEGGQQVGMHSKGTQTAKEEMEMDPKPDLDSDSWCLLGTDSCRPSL

Chain of Serine/threonine-protein kinase Nek6 (Homo sapiens) (Q9HC98 whole entry): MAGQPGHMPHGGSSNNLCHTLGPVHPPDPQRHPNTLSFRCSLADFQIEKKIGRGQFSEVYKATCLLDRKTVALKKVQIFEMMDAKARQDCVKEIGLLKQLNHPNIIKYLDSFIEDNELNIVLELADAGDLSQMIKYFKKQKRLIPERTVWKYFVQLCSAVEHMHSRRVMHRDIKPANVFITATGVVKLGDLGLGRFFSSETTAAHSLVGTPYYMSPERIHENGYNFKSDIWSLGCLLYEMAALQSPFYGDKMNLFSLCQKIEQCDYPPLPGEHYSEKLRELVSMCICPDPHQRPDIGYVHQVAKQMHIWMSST
Chain of Serine/threonine-protein kinase Nek7 (Homo sapiens) (Q8TDX7 whole entry, looked up): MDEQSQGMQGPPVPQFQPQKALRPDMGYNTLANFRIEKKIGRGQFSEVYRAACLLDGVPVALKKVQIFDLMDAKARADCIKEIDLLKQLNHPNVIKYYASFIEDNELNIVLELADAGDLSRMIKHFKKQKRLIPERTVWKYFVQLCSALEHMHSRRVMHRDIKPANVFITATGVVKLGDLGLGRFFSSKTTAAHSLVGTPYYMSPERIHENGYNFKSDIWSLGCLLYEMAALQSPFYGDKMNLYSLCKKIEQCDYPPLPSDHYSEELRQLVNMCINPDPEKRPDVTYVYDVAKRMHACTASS
Chain of Casein kinase II subunit alpha (Homo sapiens) (P68400 whole entry, looked up): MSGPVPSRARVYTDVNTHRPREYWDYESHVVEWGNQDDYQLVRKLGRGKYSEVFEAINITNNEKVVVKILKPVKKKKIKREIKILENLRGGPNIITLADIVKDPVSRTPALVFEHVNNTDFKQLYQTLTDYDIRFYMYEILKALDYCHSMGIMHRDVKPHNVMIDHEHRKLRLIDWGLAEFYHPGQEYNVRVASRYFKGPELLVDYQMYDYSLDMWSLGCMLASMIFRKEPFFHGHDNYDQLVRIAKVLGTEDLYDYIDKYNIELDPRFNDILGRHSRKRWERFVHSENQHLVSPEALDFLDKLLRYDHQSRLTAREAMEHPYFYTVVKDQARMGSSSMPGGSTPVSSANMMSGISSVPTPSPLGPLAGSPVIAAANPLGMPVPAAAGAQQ
Chain of Sphingosine kinase 1 (Homo sapiens) (Q9NYA1 whole entry): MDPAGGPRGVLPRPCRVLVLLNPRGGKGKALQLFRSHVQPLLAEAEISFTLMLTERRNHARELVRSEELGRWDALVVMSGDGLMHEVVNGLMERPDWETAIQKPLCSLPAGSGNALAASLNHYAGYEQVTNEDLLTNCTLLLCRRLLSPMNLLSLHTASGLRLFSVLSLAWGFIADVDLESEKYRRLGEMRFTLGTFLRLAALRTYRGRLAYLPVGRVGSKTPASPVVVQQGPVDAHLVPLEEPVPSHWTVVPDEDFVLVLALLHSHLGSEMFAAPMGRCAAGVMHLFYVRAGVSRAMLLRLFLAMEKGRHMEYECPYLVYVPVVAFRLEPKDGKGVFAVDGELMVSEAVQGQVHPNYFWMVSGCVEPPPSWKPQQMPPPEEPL

## CCOc1ccc2c(-c3ccnc(Nc4cc(OC)cc(C(F)(F)F)c4)n3)cnn2n1
[1]
  inhibition: 1.71%
[2]
  inhibition: 4.25%
[3]
  inhibition: 0%
[4]
  inhibition: 4.76%
[5]
  inhibition: 15.3%
[6]
  inhibition: -1.77%
[7]
  inhibition: 4.02%
[8]
  inhibition: -0.06%
[9]
  inhibition: -2.55%
[10]
  inhibition: 2.74%
[11]
  inhibition: 26.5%
[12]
  inhibition: 1.06%
[13]
  inhibition: 2.42%
[14]
  inhibition: 1.26%
[15]
  inhibition: 0.94%
[16]
  inhibition: -0.49%
[17]
  inhibition: 1.7%
[18]
  inhibition: 2.79%
[19]
  inhibition: 2.42%
[20]
  inhibition: 3.87%
